Experiment [1] has as its system Human papillomavirus type 1a protein E7 (residues 44-93). As to the kind of experiment: HPV1a E7 fragment binders on microarrays, primary screen, biochemical, small-molecule microarray, residues 44-93, 635 nm fluorescence (AID 1108).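 Also: E7 fragment applied at 1 µg/mL in TBST for 1 h at 4 C; score combines spot fluorescence with its signal to noise ratio.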 Conditions: small-molecule microarray binding, fluorescence 635 nm; higher = more signal.
The nature of experiment [2]: modulators of HCV replicon luciferase signal, primary screen, HCV replication inhibitor project, Huh7 cells, luciferase reporter (AID 1109).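 Also: huh7 hepatoma cells harbouring a luciferase neomycin HCV replicon reporter; luciferase luminescence as measure of HCV replicon replication; test concentration not given here.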 Conditions: 48 h, higher = more signal. Background: In antiviral work, replicon cells carry a viral genome segment that copies itself.
The target in experiment [3] is Left-right determination factor 2 (Homo sapiens) (UniProt O00292). The experiment can be described thus: LEFTY2 binders on small-molecule microarrays, primary screen, biochemical, small-molecule microarray, 635 nm fluorescence scan (AID 1110). Conditions: LEFTY2 binding, higher = more signal.
Chain of Left-right determination factor 2 (Homo sapiens) (O00292 whole entry, looked up): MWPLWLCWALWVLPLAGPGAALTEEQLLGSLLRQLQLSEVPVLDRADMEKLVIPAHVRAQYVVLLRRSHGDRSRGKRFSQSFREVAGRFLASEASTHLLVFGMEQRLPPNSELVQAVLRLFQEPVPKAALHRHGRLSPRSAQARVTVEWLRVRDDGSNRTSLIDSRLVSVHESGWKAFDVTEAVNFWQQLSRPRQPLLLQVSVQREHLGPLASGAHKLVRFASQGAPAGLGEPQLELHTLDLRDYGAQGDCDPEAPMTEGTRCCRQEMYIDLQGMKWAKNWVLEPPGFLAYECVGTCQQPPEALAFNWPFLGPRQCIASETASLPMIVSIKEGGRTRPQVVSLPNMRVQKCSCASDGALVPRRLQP
For experiment [4], the target named is Calmodulin-1 (Homo sapiens) (UniProt P0DP23). As to the kind of experiment: CALM1 binders on microarrays, EGTA buffer, profiling panel, biochemical, small-molecule microarray, Cy5-labelled CALM1 (AID 1111).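 Also: labelled calmodulin applied in Tris saline Tween buffer holding calcium plus EGTA and DTT.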 Conditions: Cy5-CALM1 binding fluorescence, higher = more signal.
For experiment [5] the target is unchanged. As to the kind of experiment: calcium-bound CALM1 binders on microarrays, profiling panel, artefact control for SMM control-protein annotation, biochemical, small-molecule microarray, Cy5-labelled CALM1, plus calcium (AID 1112).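 Also: score merges spot fluorescence with signal to noise from triplicate slides.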 Conditions: Cy5-CALM1 binding fluorescence, higher = more signal.
Experiment [6] is described as follows: small-molecule microarray binders of probe aWnt5a, primary screen, biochemical, biotinylated probe, 635/667 nm fluorescence (AID 1113).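 Also: score merges 667 nm fluorescence intensity with signal-to-noise per printed feature.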 Conditions: higher = more signal.
The nature of experiment [7]: small-molecule microarray binders of probe aShh, primary screen, biochemical, biotinylated probe, 635/667 nm fluorescence (AID 1114).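 Also: probe is biotin-labelled aShh protein from a stem cell growth factor screen; measures binding of labelled protein to compounds printed on the slide; score merges feature fluorescence at 667 nm with signal-to-noise.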 Conditions: higher = more signal.
The nature of experiment [8]: small-molecule microarray binders of probe aNog, primary screen, biochemical, biotinylated probe, 635/667 nm fluorescence (AID 1115).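 Also: probe is biotinylated aNog protein used at 0.15 µg/mL for 1 h at 4 C; z-score combines 667 nm fluorescence of each spot with its signal to noise.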 Conditions: higher = more signal.
In experiment [9] the target is Torsin-1A-interacting protein 1 (Homo sapiens) (UniProt Q5JTV8). The experiment can be described thus: LAP1 binders from COS7 cell lysate, primary screen, small-molecule microarray, 635/667 nm fluorescence (AID 1116). Conditions: COS7-hLAP1 lysate binding, 635 nm fluorescence, higher = more signal.
Chain of Torsin-1A-interacting protein 1 (Homo sapiens) (Q5JTV8 whole entry, looked up): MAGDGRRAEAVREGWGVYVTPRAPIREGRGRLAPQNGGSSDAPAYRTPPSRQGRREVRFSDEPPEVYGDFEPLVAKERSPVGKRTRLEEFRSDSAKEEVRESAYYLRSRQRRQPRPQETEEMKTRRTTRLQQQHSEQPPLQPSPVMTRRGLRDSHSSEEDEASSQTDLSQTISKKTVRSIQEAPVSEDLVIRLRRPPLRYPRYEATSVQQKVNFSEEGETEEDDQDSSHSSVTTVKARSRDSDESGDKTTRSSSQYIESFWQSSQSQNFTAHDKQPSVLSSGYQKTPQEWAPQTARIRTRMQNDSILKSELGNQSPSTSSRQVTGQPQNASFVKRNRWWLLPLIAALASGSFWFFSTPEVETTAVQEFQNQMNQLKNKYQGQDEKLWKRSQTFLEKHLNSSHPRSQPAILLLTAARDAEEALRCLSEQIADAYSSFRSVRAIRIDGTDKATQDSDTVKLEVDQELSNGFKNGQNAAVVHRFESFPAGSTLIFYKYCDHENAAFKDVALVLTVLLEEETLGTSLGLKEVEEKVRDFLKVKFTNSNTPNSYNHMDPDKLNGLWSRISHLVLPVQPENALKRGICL
The target of experiment [10] is Alpha-bungarotoxin (Bungarus multicinctus) (UniProt P60615). As to the kind of experiment: alpha-bungarotoxin binders on microarray, profiling panel, artefact control for SMM control protein annotation, biochemical, small-molecule microarray, Alexa647 label, 635/667 nm fluorescence (AID 1117). Conditions: alpha-BTX-A647 binding fluorescence, higher = more signal.
Chain of Alpha-bungarotoxin (Bungarus multicinctus) (P60615 whole entry, looked up): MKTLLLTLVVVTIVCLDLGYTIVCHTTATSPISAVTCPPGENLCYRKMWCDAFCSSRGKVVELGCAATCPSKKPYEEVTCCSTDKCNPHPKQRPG

Turning to `O=C1O[C@@H](c2ccccc2)[C@@H](c2ccccc2)N2[C@@H](c3ccc(O)cc3)[C@]3(C(=O)Nc4ccccc43)[C@@H](C(=O)O)[C@H]12`, the composite z-score in experiment [1] is 1.02; in experiment [3], -0.6; in experiment [4], 0.64; in experiment [5], 0.212; in experiment [6] it was -0.174; in experiment [7], -0.793. For the same compound, the composite z-score is 0.0156 in [8], 0.98 in experiment [9] and -0.0356 in experiment [10]. Besides, in [2], the z-score was -0.996.
With `COc1ccc(COC(=O)NN=C2C[C@@H](O)[C@@H](O)[C@@H]3[C@@H]4C(=O)N(Cc5ccc6c(c5)OCO6)C(=O)[C@@H]4CC[C@@H]23)cc1`, the composite z-score was -0.743 in experiment [1]; -0.218 in experiment [3]; -0.389 in [4]; -0.252 in [5]; -0.0465 in experiment [6]; 0.255 in experiment [7]. Moreover, the composite z-score worked out at 0.175 in experiment [8], 0.508 in experiment [9] and 0.452 in [10]. In [2], this compound showed a z-score of -0.404.
As for `CCOC(=O)NN=C1C[C@@H](O)[C@@H](O)[C@@H]2[C@@H]3C(=O)N(C4CCCCC4)C(=O)[C@@H]3CC[C@H]12`, the composite z-score is 0.0361 in experiment [1]; 0.511 in [3]; -0.101 in experiment [4]; -0.469 in experiment [5]; -0.128 in experiment [6]; 0.199 in experiment [7]. Further, the composite z-score was -0.245 in [8], 0.217 in experiment [9] and -0.177 in experiment [10]. The compound also returned a z-score in [2] of -0.314.
Regarding `O=C1C[C@]2(c3ccc([N+](=O)[O-])cc3)C(=O)N(CCN3CCOCC3)c3cc(CO)ccc3[C@H]2N1CC12CC3CC(CC(C3)C1)C2`, the composite z-score in experiment [1] is -0.119; in experiment [3] it was -1.1; in experiment [4], 0.846; in experiment [5], 0.305; in [6], -0.0455; in experiment [7] it was -0.0626. For the same compound, the composite z-score was -0.345 in [8], 0.15 in [9] and 1.15 in experiment [10]. Also, the z-score in experiment [2] was -0.544.
Consider `COC(=O)[C@@]1(Cc2ccc(F)cc2)[C@@H]2C(=CC(=O)[C@H]2CC(=O)C(=O)N(C)C)CN1C(=O)c1ccccc1`, for which the composite z-score in experiment [1] was 1.46; in experiment [3] it was 0.45; in [4] it was 1.98; in experiment [5] it was 1.21; in [6], 0.0839; in experiment [7], 1.21. Further, the composite z-score in [8] stood at 0.896; in [9], 1.52; in [10] it was 0.954. In experiment [2], this compound gave a z-score of -2.09.
Regarding `C[C@H]1CC[C@@H](C(=O)O)N[C@@H]1c1ccc(C#CCN(C)C)cc1`, the composite z-score in [1] was -1.64; in [3] it was 0.793; in experiment [4], -0.263; in experiment [5], -0.51; in experiment [6] it was -0.152; in [7] it was 0.148. For the same compound, the composite z-score in experiment [8] is -0.126; in experiment [9], 0.109; in [10] it was 0.783. Further, the z-score in experiment [2] amounted to 0.848.
On to `C[C@@H]1C=CCC(=O)OC[C@H](C)C(=O)N[C@@H](C)C(=O)OC1`, for which the composite z-score in experiment [1] is -0.0639; in experiment [3], 0.409; in experiment [4], -0.556; in experiment [5], -0.897; in [6] it was -0.0721; in experiment [7] it was 0.178. Moreover, the results for the composite z-score in [8], in experiment [9] and in experiment [10] were -0.141, 0.789 and -0.194, respectively. In experiment [2], this compound showed a z-score of -0.512.
Turning to `C=CC[C@@H]1C=C[C@H](ON=Cc2ccc(C(=O)N3[C@H](c4ccc(C)cc4)[C@@H](C)CC[C@H]3C(=O)OC)cc2)[C@@H](CO)O1`, the composite z-score in experiment [1] was 0.792; in experiment [3], 0.432; in experiment [4], -0.36; in experiment [5] it was -0.621; in [6], -0.148; in [7], -0.16. Besides, the composite z-score was -0.0337 in experiment [8], 0.0268 in experiment [9] and -0.255 in experiment [10]. In experiment [2], this compound gave a z-score of -1.52.
As to `CC1(C)OCC(C(O)C2=CCCCC2=O)CO1` (stereo not given), the composite z-score in experiment [1] is 0.198; in [3] it was 1.07; in experiment [4] it was 0.465; in [5], -0.927; in experiment [6], 0.0244; in experiment [7] it was -0.276. Further, the composite z-score was -0.158 in experiment [8], 0.5 in experiment [9] and 1.16 in [10]. In [2], this compound returned a z-score of -0.751.
With `C=CC[C@@H]1C=C[C@H](ON=C2c3cc(OC)ccc3O[C@H](c3cccc(OC)c3)[C@H]2O)[C@@H](CO)O1`, the composite z-score was -0.208 in [1]; 0.194 in [3]; -0.569 in experiment [4]; -0.319 in [5]; -0.175 in experiment [6]; -0.288 in experiment [7]. The composite z-score in [8] was 0.151; in experiment [9], -0.103; in experiment [10], 1.42. Moreover, the z-score in [2] is -0.892.
As for `CC(C)c1ccc(NN2C(C(O)c3ccc4c(c3)OCO4)C=CC3C(=O)N(c4ccccc4)C(=O)C32)cc1` (stereo not given), the composite z-score in [1] was 0.688; in experiment [3] it was 0.168; in [4], 2.56; in experiment [5], 1.28; in [6], 0.0775; in [7], 0.108. For the same compound, the results for the composite z-score in [8], in experiment [9] and in experiment [10] were 2.13, 2.2 and 1.92, respectively. This compound also gave a z-score in experiment [2] of 1.11.
As to `CCOC(=O)[C@H](Cc1ccccc1)NC(=O)CCC1CC(OC(=O)NCc2ccc3c(c2)OCO3)CC2(CCCC(COC(=O)NCc3cccc(C(F)(F)F)c3)O2)O1` (stereo not given in full), the composite z-score is 0.547 in [1]; 0.48 in experiment [3]; 0.214 in experiment [4]; -0.286 in experiment [5]; -0.0792 in experiment [6]; 0.108 in [7]. Also, the composite z-score in experiment [8] stood at 0.205; in experiment [9] it was 0.251; in [10] it was 0.0294. In addition, in experiment [2], the z-score was -1.21.
On to `COc1ccc(O[C@H]2C=C[C@@H](c3ccccc3)O[C@@H]2COC(=O)CCC(C)=NOCC[C@@H]2C=C[C@H](OC(C)=O)[C@@H](COC(C)=O)O2)cc1`, for which the composite z-score was -0.119 in [1]; 0.347 in experiment [3]; -1.02 in experiment [4]; -1.27 in [5]; 0.0495 in experiment [6]; 0.199 in experiment [7]. Also, the composite z-score is 0.0301 in experiment [8], 0.781 in experiment [9] and -0.0704 in experiment [10]. This compound registered a z-score in [2] of -1.1.

The values above are taken from PubChem BioAssay.
